Shown are actives, neighbours in structure and some others; about 8% of the full set was active somewhere.
LASV entry inh = Lassa virus entry inhibition. Lassa virus pseudotype entry inhibition, cell reporter. 1.2% of 300,000 active. AID 540256. Potency, µM (top dose mostly 37.9 µM), inactives show top-dose activity change, negative = inhibition, hits mostly inhibitors; calls by dose curve; tested in HEK293 cells; further: potency means the concentration at half of the fitted maximal effect; on the % scale 0 is the no-effect control and ±100 the full control effect; nearly all actives have a fitted effect of over 50% in size
MARV entry inh = blocks Marburg virus binding to or entry into cells; Marburg virus pseudotyped entry inhibition, cell reporter; Potency, µM (highest dose often 37.8 µM), for the others: top-dose activity change, negative = inhibition, usual class: inhibitors; 1.8% of 300,000 active; calls by dose curve; tested in HEK293 cells; further: potency means the concentration at half of the fitted maximal effect; on the % scale 0 is the no-effect control and ±100 the full control effect
FMDV antiviral = blocks foot and mouth disease virus; FMDV antiviral cell-based qHTS; Potency, µM (doses to about 57.9 µM), without a hit: top-dose activity change, negative = inhibition, actives largely listed as inhibitors; 1.2% of 410,000 active; calls by dose curve; tested in HEK293T cells; further: read-out not given here; potency means the concentration at half of the fitted maximal effect; on the % scale 0 is the no-effect control and ±100 the full control effect; nearly all actives have a fitted effect of over 45% in size
HCV inh = HCV inhibition; 3.4% of 340,000 active; Huh7.5.1 HCVcc-Cre infection, luciferase reporter, 44 h; Potency, µM (top dose mostly 41.8 µM), for the others: at the highest dose activity change, negative = inhibition, usual class: inhibitors; active means well fitted inhibition curve with a large enough effect; inconclusive means small, poorly fitted or top-dose-only effect, or another doubt; inactive means no such curve, though single readings can be large or run the other way; further: potency means the concentration at half of the fitted maximal effect; on the % scale 0 is the no-effect control and ±100 the full control effect
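HCVcc-Cre virus at an moi near 0.5 was added right after compound to cells cultured 4 h from seeding (1,000 cells/well). Luciferase activity was determined 44 h later, 15 min after substrate addition at RT.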
SARS PLpro yeast-1 = inhibitors of SARS-CoV papain-like protease in yeast | S. cerevisiae expressing SARS-CoV PLpro, growth rescue | AID 485353 | Potency, µM (series often up to 32.9 µM), without a hit: top-dose activity, positive = growth rescue, most hits filed as activators | 0.19% of 330,000 active; calls by dose curve; further: potency means the concentration at half of the fitted maximal effect; 0% is about no effect; nearly all actives have a fitted effect of over 55% in size
HCMV inh = blocks human cytomegalovirus replication; AID 1259415; HFF cells, HCMV-luciferase reporter, 72 h; active compounds read low; activity change, negative = inhibition, % at 57.5 µM; 4.5% of 410,000 active; in the data active means activity change below about -60%; inconclusive means no clear call, values can overlap the other calls; inactive means above about -39%; further: on the % scale 0 is the no-effect control and ±100 the full control effect
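HFF cells seeded 16 h at 37C, treated with compounds, infected with luciferase-reporter HCMV at MOI 1 PFU/cell; luciferase read at 72 h post infection, normalized to buffer-only and Salinomycin controls.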
SARS PLpro yeast-2 = Inhibits SARS-CoV PLP in yeast, hit validation; shares compounds with SARS PLpro yeast-1; yeast expressing SARS-CoV PLpro, growth phenotype rescue; 19% of 1,000 active; AID 652038; calls only; call rule not given here
Starred values were filed as active, the others as inactive; [ ] = dose if it differs, or a comment.

How did OC(COc1ccc2cc(Br)ccc2c1)CN1CCN(c2ccccn2)CC1 (centres undefined) do in these assays?
LASV entry inh: -3%; MARV entry inh: inconclusive; FMDV antiviral: inconclusive; HCV inh: inconclusive; SARS PLpro yeast-1: 0%; HCMV inh: 44

How did O=C(CCNS(=O)(=O)c1cccs1)Nc1ccccc1F do in these assays?
LASV entry inh: 5%; MARV entry inh: -1%; FMDV antiviral: 25%; HCV inh: 19%; SARS PLpro yeast-1: inconclusive; HCMV inh: 31; SARS PLpro yeast-2: inactive

Results for CCCCCCN(C(=O)CCCN1C(=O)NC(c2ccc([N+](=O)[O-])cc2)C(C(=O)OCc2ccccc2)=C1C)C(C)C(=O)NCCCC (centres undefined) ?
FMDV antiviral: -25%; HCV inh: inconclusive; SARS PLpro yeast-1: inconclusive; SARS PLpro yeast-2: inactive

How did COc1ccccc1CNC(=O)C(=O)NCCC1CCCCN1S(=O)(=O)c1ccc(C)cc1 (centres undefined) do in these assays?
LASV entry inh: inconclusive; MARV entry inh: inconclusive; FMDV antiviral: -7%; HCV inh: inconclusive; SARS PLpro yeast-1: -4%; HCMV inh: -6

What do the screens show for `c1ccc(CN2C3=NCCCN3c3ccccc32)cc1`?
LASV entry inh: -2%; MARV entry inh: inconclusive; FMDV antiviral: -28%; HCV inh: inconclusive; SARS PLpro yeast-1: 0%; HCMV inh: -15

How did Cc1sc2ncnc(N/N=C/c3ccccc3O)c2c1C do in these assays?
LASV entry inh: 10µM*; MARV entry inh: 3.2µM*; FMDV antiviral: 30%; HCV inh: inconclusive; SARS PLpro yeast-1: 1.1µM*; HCMV inh: -101*; SARS PLpro yeast-2: inconclusive

Results for CCn1c(SCC(=O)NC2CCCCC2)nnc1-c1ccccn1 ?
FMDV antiviral: -11%; HCV inh: 2%; SARS PLpro yeast-1: 3.5µM*; HCMV inh: -4; SARS PLpro yeast-2: inactive

How did NC(=O)c1cc(-c2ccc(F)cc2)cc(-c2ccncc2)c1N do in these assays?
LASV entry inh: 10%

What do the screens show for `Cc1ccc2c(c1)N(C(=O)CCC(=O)NC1CCN(Cc3ccccc3)CC1)CC(C)O2` (centres undefined)?
FMDV antiviral: 0%; HCV inh: -28%; SARS PLpro yeast-1: inconclusive; HCMV inh: -7; SARS PLpro yeast-2: inactive

What do the screens show for `CCOC(=O)c1ccc(-c2ccc(C3Nc4ccccc4C(=O)N3O)o2)cc1` (centres undefined)?
LASV entry inh: inconclusive; MARV entry inh: inconclusive; FMDV antiviral: inconclusive; HCV inh: inconclusive; SARS PLpro yeast-1: 5µM*; HCMV inh: 52; SARS PLpro yeast-2: inconclusive

Results for CC1CCCC(C)N1NC(=S)Nc1ccc(OC(F)F)cc1 (centres undefined) ?
LASV entry inh: -3%; MARV entry inh: inconclusive; FMDV antiviral: 12%; HCV inh: -12%; SARS PLpro yeast-1: inconclusive; HCMV inh: -1; SARS PLpro yeast-2: active

How did CCOC(=O)c1nn(-c2ccc(Cl)cc2)c2nc(Nc3ccccc3)cc(=O)n12 do in these assays?
LASV entry inh: -6%; MARV entry inh: 1%; FMDV antiviral: 3%; HCV inh: -18%; SARS PLpro yeast-1: inconclusive; HCMV inh: inconclusive; SARS PLpro yeast-2: inactive

Results for CCOc1ccc(C(=O)NC(=S)Nc2ccccc2N2CCCCC2)cc1[N+](=O)[O-] ?
LASV entry inh: inconclusive; MARV entry inh: inconclusive; FMDV antiviral: -23%; HCV inh: inconclusive; SARS PLpro yeast-1: 3%; HCMV inh: -20

What do the screens show for `Cc1ccc(Cl)cc1NC(=O)N1CCC(CN2CCCCCC2)CC1`?
LASV entry inh: 30%[46.1 µM]; FMDV antiviral: -9%; HCMV inh: -20

What do the screens show for `CCOc1ccc(NC(=O)COc2ccc(-n3cnnn3)cc2)cc1`?
FMDV antiviral: -3%; HCV inh: -8%; SARS PLpro yeast-1: -2%; HCMV inh: -8

How did Cc1nc2ccccc2nc1CN1CCOc2ccc(C(C)(O)COc3ccccc3)cc2C1 (centres undefined) do in these assays?
FMDV antiviral: 3%

Assay outcomes deposited in PubChem BioAssay by National Center for Advancing Translational Sciences (NCATS).
